This passage reports survival results from PubChem BioAssay AID463173 (ICCB-Longwood Screening Facility, Harvard Medical School, 2010).

About 1,700 (3.3%) of roughly 52,000 compounds were called active. For the sample, actives were picked, then their nearest neighbours and some compounds at random. Values without a mark were called inactive. Rule as the data show it: active = survival mostly below about 52% (no sharp cut-off); inactive = mostly above about 56%.

The test system of the test is Wild type. Briefly: growth inhibition of S. aureus wild type versus tarO mutant, primary screen, teichoic acid synthesis inhibitors, RN4220, OD600 (AID 463173). The settings on record: S. aureus RN4220 wild type/DeltatarO growth, OD600, 18 h, hits give low values, screened at 18.75 µg/mL (by protocol).
Consider `CCCCN(C(=O)CCn1c(=O)oc2ccccc21)c1ccccc1`, for which the survival is 71%.

In the case of `CCC(Sc1nncn2c1cc1occc12)C(=O)Nc1ccc(C)c(Cl)c1` (stereo not given), the survival was 44%. The same measure for `Cc1ccc(-c2nnc(SCC(=O)N3CCCc4ccccc43)o2)cc1`: 65%. The same measure for `CC(C)Nc1nc2c(-c3cccc(Br)c3)nnn2c2ccccc12`: 74%; for `CSc1ncc(C(=O)NCc2ccc(C)cc2)c(-c2ccccc2)n1`: -2% (active); for `Cc1cn2c(=O)cc(COC(=O)COc3ccc(F)cc3)nc2s1`: 81%.

Consider `O=C(CSc1nnc(Cn2nnc3ccccc32)o1)N(Cc1ccc(Cl)cc1)c1ccccc1`, for which the survival was 141%. The same measure for `Cc1cccc(-c2noc(CSc3nc(-c4ccc(F)cc4)cc(=O)[nH]3)n2)c1`: 82%; for `CCc1ccc(N2CCn3c2nc2c3c(=O)n(C/C=C/c3ccccc3)c(=O)n2C)cc1`: 79%. The same measure for `CC(C)NC(=O)C1CCCCC1C(=O)O` (stereo not given): 88%; for `CC(C)COc1ccc(Nc2ncnc3ccc(Br)cc23)cc1`: 79%. As for `CN(C)c1ccc(C(=O)Nc2c(C(=O)NC(C)(C)C)oc3ccccc23)cc1`, the survival is 65%.

On to `COc1ccc(N2CCN(c3ncnc4c3nc3n4CCCCC3)CC2)cc1`, for which the survival was 73%. The figure for `COc1ccccc1CNC(=O)CSc1ncc2c(n1)-c1ccc(Cl)cc1N(Cc1ccccc1)S2(=O)=O` is 0% (active); for `Cc1ccc(Cn2c(CNC(=O)CCc3ccccc3)nc3cccnc32)cc1` it is 99%.

In the case of `COCCn1c(CCC(=O)Nc2ccc(OC)c(OC)c2)nc2cccnc21`, the survival was 90%. As for `CCCN1CCN(C(=O)Cn2c(-c3cccs3)cc3cc(F)ccc32)CC1`, the survival is 85%.

As to `Cc1cc(C)c(NC(=O)Cn2c(=O)n(Cc3ccc(C(=O)NCc4ccc5c(c4)OCO5)cc3)c(=O)c3ccccc32)c(C)c1`, the survival is 83%. Take `CCCOc1ccc(C2C(=O)N(C3CCCCC3)CC(=O)N2C2CCCCC2)cc1OC` (stereo not given): the survival was 77%. For the molecule `CCCCc1ccc(Nc2ncnc3c2cnn3-c2ccc(C)cc2)cc1`, the survival was -1% (active). As to `Cc1ccc(NC(=O)c2oc3ccccc3c2NC(=O)C2CCCCC2)cc1`, the survival is 4% (active).

As for `O=c1c2ccccc2nc(N2CCN(c3cccc(Cl)c3)CC2)n1-c1ccccc1`, the survival is 81%. For the molecule `CN1C=CC=C/C1=C1\SC(=S)N(C2CCCCC2)C1=O`, the survival is 120%.

With `Cc1nn(-c2ccccc2)c(OC(=O)C(C)C)c1Sc1ccc(Cl)cc1`, the survival is 39%. The figure for `O=C(Cn1ccc2cc(S(=O)(=O)N3CCCCC3)ccc21)NCc1cccc(Cl)c1` is 128%; for `Cc1cccc(N(C)S(=O)(=O)c2cc3c(cc2Cl)NC(=O)CO3)c1` it is 75%. `Cc1nn(-c2nc(-c3ccc(F)cc3)cc(C(F)(F)F)n2)c(C)c1Cl`: the survival was -2% (active).

For `CCOc1cc(C(=O)OCc2cc(=O)n3c(C)csc3n2)cc(OCC)c1OCC`, the survival is -3% (active). The same measure for `CCCOc1ccccc1C1C(C(=O)Nc2ccccc2)=C(C)Nc2nnnn21` (stereo not given): 134%. The figure for `CCc1cccc(NC(=O)Cn2nc(-c3ccc(OC)cc3)ccc2=O)c1` is 59%; for `O=C(/C=C/c1ccco1)OCCN1CCOCC1` it is 92%; for `CCS(=O)(=O)c1ccccc1C(=O)Nc1ccc(-c2nc3ccccc3s2)cc1` it is 77%. The same measure for `COC(=O)c1c(NC(=O)CCCOc2ccc(C)cc2)sc2c1C(C(=O)OC)CC2` (stereo not given): 1% (active); for `CCC(Sc1nnc(C)n2c1cc1sccc12)C(=O)Nc1ccccc1F` (stereo not given): 79%; for `O=C(CCSCc1cccc(Cl)c1)NCc1ccc(F)cc1Cl`: 66%. `COc1cccc(CNC(=O)c2ccc3nc(-c4ccccc4)c(-c4ccccc4)nc3c2)c1OC`: the survival is 71%.

`O=C(CSc1nnc(-c2ccc(S(=O)(=O)N3CCCC3)cc2)n1CC1CCCO1)NC1CC1` (stereo not given): the survival is 108%. Regarding `Cc1ccn2c(Nc3ccccc3C)c(-c3ccccc3)nc2c1`, the survival is -3% (active). `CC(C)(C)NC(=O)CSc1nc(-c2ccc(F)cc2)cc(C(F)(F)F)n1`: the survival was 78%. `CCn1c(C(=O)NCc2ccccc2C)cc2oc3ccccc3c21`: the survival is 15%.

As for `COc1ccc(NC(=O)CCS(=O)(=O)c2nc(-c3cccs3)cc(C(F)(F)F)n2)cc1OC`, the survival is 100%.

Consider `COC(=O)c1c(NC(=O)COc2ccc(OC)cc2)sc2c1CCC(C)C2` (stereo not given), for which the survival is 86%.

For `COc1ccc(NC(=O)c2nc(S(=O)(=O)Cc3ccc(C)cc3)ncc2Cl)cc1`, the survival was 81%.

Turning to `COc1ccc(-n2c(-c3ccc(F)cc3)cn3c4c(=O)n(C)c(=O)n(C)c4nc23)cc1`, the survival is 63%. The figure for `CCCn1c(=O)c2sccc2n2c(CCCC(=O)NCCOC)nnc12` is 97%.

On to `O=C(NCCCN1CCN(c2ccccc2F)CC1)c1sc2ncccc2c1-n1cccc1`, for which the survival was 81%. The same measure for `COc1cccc(C2C(C(=O)Nc3ccccc3)=C(C)Nc3nc(-c4ccccc4)nn32)c1` (stereo not given): 76%.

On to `CCN(CC)S(=O)(=O)c1ccc2c(c1)N(CC(=O)Nc1c(C)cccc1C)C(=O)C1CCCN21` (stereo not given), for which the survival was 73%. The figure for `Oc1cccc(C(Nc2ccccn2)c2ccc3cccnc3c2O)c1Cl` (stereo not given) is 76%; for `CCOc1ccc(S(=O)(=O)c2c(C(=O)c3ccc(CC)cc3)cnc3ccc(C)cc23)cc1` it is 87%; for `CC(C)OCCCNC(=O)CN1C(=O)COc2ccc(S(=O)(=O)N3CCCCCC3)cc21` it is 98%.

Turning to `CCN(C(=O)c1ccc2c(c1)N(Cc1cccc(Cl)c1)C(=O)c1ccccc1S2=O)c1ccccc1` (stereo not given), the survival is 0% (active). The same measure for `CCOc1ccccc1NC(=O)CSC1=Nc2ccccc2C2=NC(CC(=O)NC3CCCCC3)C(=O)N12` (stereo not given): 81%.

`Fc1cccc(-c2cc3nc4c(c(NCCCN5CCOCC5)n3n2)CCCC4)c1`: the survival is 103%. The figure for `COc1ccc(CCNc2nc(-c3ccc(OC)c(OC)c3)cc(C(F)(F)F)n2)cc1OC` is 0% (active).

Consider `O=C(Nc1cc2c(cc1C(=O)c1ccccc1)OCCO2)c1ccc(Br)cc1`, for which the survival is 86%. `Cc1cccc(C(CC(=O)NCC2(c3ccccc3)CCCC2)c2ccccc2)c1O` (stereo not given): the survival is 2% (active). For `CCOc1ccc(-c2nnc(SCC(=O)NCc3ccccc3Cl)o2)cc1`, the survival was 85%.

As for `COc1cc2[nH]c(=O)n(CCCC(=O)N(C)Cc3ccccc3)c(=O)c2cc1OC`, the survival was 68%. For the molecule `O=C(CSc1nnc2[nH]c(=O)cc(-c3ccccc3)n12)Nc1ccc(F)cc1F`, the survival was 94%. The same measure for `Cc1nc(S(=O)(=O)N2CCN(c3ccccc3F)CC2)cn1C`: 121%; for `O=C1C2=C(Nc3ncnn3C2c2ccccc2)c2ccccc21` (stereo not given): 114%; for `CCCC1=Nc2cc(C(=O)N3CCC(C)CC3)ccc2Sc2ccc(C)cc21`: 107%. The same measure for `N#C/C(=C/c1ccc(O)cc1)c1nc(-c2ccc(-c3ccccc3)cc2)cs1`: 0% (active); for `O=C(Nc1nnc(S(=O)(=O)N2CCc3ccccc32)s1)c1ccccc1`: 19%; for `Cn1cnc2c(=O)oc3ccc(S(=O)(=O)N4CCN(c5cccc(C(F)(F)F)c5)CC4)cc3c21`: 120%. For `O=C(NCc1ccc(Cl)cc1)c1ccc2oc(=O)n(Cc3ccccc3)c2c1`, the survival was 129%. The figure for `Cc1ccc(N2CC(NC(=O)C3CCCC3)CC2=O)cc1` (stereo not given) is 55%; for `CCOC(=O)c1ccccc1NC(=O)NCc1cccn1Cc1ccc(F)cc1` it is 84%; for `COc1ccc(NC(=O)CSc2nc3ccccc3nc2N2CCOCC2)c(OC)c1` it is 65%. In the case of `CSc1ccc(C(=O)Nc2ccc(-c3nc4ccccc4s3)c(O)c2)cc1`, the survival is 0% (active).

Consider `Cc1ccc(CCNC(=O)c2ccc3c(c2)c(C)c(C)n3Cc2ccccc2)cc1`, for which the survival was 125%. The figure for `Cc1ncc(CO)c2c1Oc1nc(-c3ccc(Cl)cc3)nc(SCC(=O)N3CCCCC3)c1C2` is 79%; for `CCc1ccc(NC(=O)c2oc3c(c2C)-c2[nH]ncc2CC3)cc1` it is 59%; for `CC(=O)c1cc2c(cc1N/C(=N/S(=O)(=O)c1ccccc1)c1ccc(Cl)cc1)OCO2` it is -2% (active). `Cc1sc2c(c1C)c(=O)n(Cc1ccccc1)c(=O)n2CC(=O)N(C)c1ccccc1`: the survival was 89%. Take `COc1ccccc1N1CCN(C(=O)c2ccc(CS(=O)c3ccccc3C)o2)CC1` (stereo not given): the survival was 75%.

With `COc1ccccc1NC(=O)C1=C(C)Nc2c(C(=O)Nc3cccc(C)c3)cnn2C1c1ccccc1Cl` (stereo not given), the survival is -6% (active). In the case of `Cn1cnc2c(=O)oc3ccc(S(=O)(=O)N4CCN(c5cccc(Cl)c5)CC4)cc3c21`, the survival is -6% (active).

As for `Cc1c(Cl)ccc2sc(N3CCN(C(=O)CCS(=O)(=O)c4ccc(F)cc4)CC3)nc12`, the survival was -3% (active). The figure for `CCN(CC)S(=O)(=O)c1ccc2c(c1)N(CC(=O)Nc1ccc(F)cc1F)C(=O)C1CCCN21` (stereo not given) is 64%; for `COc1cc(NS(=O)(=O)c2cc(Br)cc3c2N(C(C)=O)C(C)C3)cc(OC)c1` (stereo not given) it is -3% (active); for `Cc1cccc(NC(=O)CSc2nc3ccccc3nc2N2CCCCC2)c1C` it is 70%. The same measure for `COc1ccc(N2CC(NC(=O)c3ccco3)CC2=O)cc1OC` (stereo not given): 68%. The same measure for `O=C(NCCCN1CCCCC1)c1ccc2c(c1)sc1nc(-c3ccc(F)cc3)cn12`: 43%; for `O=C(NCc1ccc2c(c1)CCN2C(=O)c1ccc(F)cc1)c1cc2ccccc2[nH]1`: 99%; for `Nc1ccc(N2CCOCC2)c(N)c1`: 113%. Turning to `CCc1ccc(C(=O)c2cn(Cc3ccccc3)c3cc(OC)c(OC)cc3c2=O)cc1`, the survival was 97%. The figure for `COc1nnc(-c2ccc(N3CCCCC3)c(NC(=O)c3ccc(Cl)cc3)c2)c2ccccc12` is 96%. The figure for `Cc1ccc(NC(=O)CN2C(=O)c3ccccc3Sc3ccc(C(=O)N4CCOCC4)cc32)c(Cl)c1` is -6% (active).
